Measured values reported in ChEMBL document CHEMBL1201862, “PubChem BioAssay data set” (2004).
In all, about 400,000 compounds went through this assay and about 2,100 (0.53%) were called active. Inconclusive results (about 14%) are left out. The sample holds actives, similar compounds and a random draw of the others, so the mix is not that of the screen. How the calls were made is not given here.

What follows are compounds tested against Ataxin-2 (Homo sapiens) (UniProt Q99700) (assay: qHTS for Inhibitors of ATXN expression.).
Sequence of Ataxin-2 (Homo sapiens) (Q99700 whole entry): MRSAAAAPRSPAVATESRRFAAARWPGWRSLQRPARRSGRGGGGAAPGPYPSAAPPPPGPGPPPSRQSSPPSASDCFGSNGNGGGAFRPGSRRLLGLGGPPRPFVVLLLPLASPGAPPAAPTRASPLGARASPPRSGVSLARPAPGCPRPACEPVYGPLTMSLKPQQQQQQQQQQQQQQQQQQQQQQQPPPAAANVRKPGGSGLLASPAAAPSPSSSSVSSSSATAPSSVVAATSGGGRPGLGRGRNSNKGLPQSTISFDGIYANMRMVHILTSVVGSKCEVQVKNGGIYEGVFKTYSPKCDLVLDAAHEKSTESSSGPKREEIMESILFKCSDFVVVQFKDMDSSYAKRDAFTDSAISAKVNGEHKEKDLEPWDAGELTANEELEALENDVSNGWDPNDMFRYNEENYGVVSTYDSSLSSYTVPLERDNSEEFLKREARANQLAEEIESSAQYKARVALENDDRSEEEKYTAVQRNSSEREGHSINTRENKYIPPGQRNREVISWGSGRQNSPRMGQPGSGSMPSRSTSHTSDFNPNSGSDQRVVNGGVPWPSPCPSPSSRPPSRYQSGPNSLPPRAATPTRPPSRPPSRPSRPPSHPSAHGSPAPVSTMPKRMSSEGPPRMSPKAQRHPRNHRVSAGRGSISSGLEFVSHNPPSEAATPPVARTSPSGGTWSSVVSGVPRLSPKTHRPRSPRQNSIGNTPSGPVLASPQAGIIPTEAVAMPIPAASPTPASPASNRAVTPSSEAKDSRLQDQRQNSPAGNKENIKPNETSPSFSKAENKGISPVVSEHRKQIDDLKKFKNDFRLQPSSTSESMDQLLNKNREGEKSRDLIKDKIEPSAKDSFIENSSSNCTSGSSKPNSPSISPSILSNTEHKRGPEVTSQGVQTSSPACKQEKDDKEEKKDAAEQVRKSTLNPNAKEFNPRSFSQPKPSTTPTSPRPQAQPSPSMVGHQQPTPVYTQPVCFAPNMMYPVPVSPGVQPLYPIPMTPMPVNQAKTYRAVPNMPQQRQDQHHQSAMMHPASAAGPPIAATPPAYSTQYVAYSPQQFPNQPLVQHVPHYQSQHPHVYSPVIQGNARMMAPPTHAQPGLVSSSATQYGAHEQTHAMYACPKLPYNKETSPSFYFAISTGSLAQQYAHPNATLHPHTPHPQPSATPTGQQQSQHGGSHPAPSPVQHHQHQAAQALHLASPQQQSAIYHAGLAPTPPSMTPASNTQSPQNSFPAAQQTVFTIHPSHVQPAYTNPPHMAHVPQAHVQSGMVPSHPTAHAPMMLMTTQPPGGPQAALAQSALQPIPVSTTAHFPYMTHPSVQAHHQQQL
Type: functional
For `Cc1cc(Cl)cc(C)c1OCC(=O)NC1CCCCCC1`, the Potency was “inactive”. With `CCOC(=O)c1nnn(-c2ccc([N+](=O)[O-])cc2)c1C` the Potency was “inactive”. In the case of `CCCN(C(=O)c1cccc(S(=O)(=O)N2CCCc3ccccc32)c1)C1CCS(=O)(=O)C1` (stereo unspecified), the Potency is reported as “inactive”. For `Cc1ccc(-n2nnc3c(=O)n(CC(=O)N4CCOCC4)cnc32)cc1`, the Potency was “inactive”. With `COc1ccc(/C=C2\SC(=S)N(NS(=O)(=O)c3ccccc3)C2=O)c(OC)c1` the Potency was 39.8 µM (active). For `CCOC(=O)c1sc2nc(-c3cccnc3)ccc2c1N`, the Potency was “inactive”. In the case of `CSc1nn(Cc2ccc(Cl)cc2)c(N(C(C)=O)C(C)=O)c1S(=O)(=O)c1ccccc1`, the Potency is reported as 25.1 µM (active). In the case of `Nc1ccc(C(=O)N/N=C\c2ccc(OC(=O)c3ccccc3Cl)cc2)cc1`, the Potency is reported as “inactive”. For `C=CCc1cc(/C=C2\C(=N)N3N=C(CC(=O)N4CCOCC4)SC3=NC2=O)cc(OC)c1O`, the Potency was “inactive”. For `CCOc1ccc(C2c3c(-c4ccc(C)cc4)n[nH]c3C(=O)N2c2ccc(Cl)cc2)cc1` (stereo unspecified), the Potency was 39.8 µM (active). With `CC(NS(=O)(=O)c1ccc(Cl)c(Cl)c1)C(=O)OCC(=O)Nc1ccc2c(c1)OCO2` (stereo unspecified) the Potency was “inactive”. With `CC(C)OC(=O)c1ccc(NCc2cc(O)ccc2O)cc1Cl` the Potency was 20 µM (active). In the case of `CCCCCc1cc(=O)oc2c(C(CCN3CCCC3)c3cc(OC)c(OC)c(OC)c3)c(OC)cc(OC)c12` (stereo unspecified), the Potency is reported as 35.5 µM (active). For `COc1ccc(-c2cc(C(F)(F)F)n3nc(C(=O)NCCCN4CCOCC4)cc3n2)cc1`, the Potency was “inactive”. With `COc1cc(/C=C2\C(=N)N3N=CSC3=NC2=O)cc(Br)c1OC(=O)c1ccco1` the Potency was “inactive”. For `CCn1nc(NC(=O)c2ccco2)c2cc3ccccc3nc21`, the Potency was “inactive”. With `CCCOc1ccccc1NC(=O)/C=C/C(N)=O` the Potency was 35.5 µM (active). In the case of `CCN(CC)C(=O)c1sc2nc(-c3ccccc3)ccc2c1N`, the Potency is reported as “inactive”. In the case of `CCOC(=O)c1cc2c(=O)n3ccccc3nc2n(CC2CCCO2)/c1=N\C(=O)c1ccc(OC)cc1OC` (stereo unspecified), the Potency is reported as “inactive”. `O=C(CN1C(=O)c2ccccc2C1=O)OCCOCCNC1=NS(=O)(=O)c2ccccc21` was tested, and the Potency was “inactive”. In the case of `COCC(C)n1c(SCc2nc(O)c3ccccc3n2)nc2ccccc2c1=O` (stereo unspecified), the Potency is reported as “inactive”. In the case of `CCOC(=O)N(C)[C@H]1C[C@H]2c3[nH]c4ccccc4c3CCN2C[C@H]1[C@H](C)O`, the Potency is reported as “inactive”. In the case of `COc1ccc(C(=O)N/N=C/c2cc3ccccc3nc2O)cc1`, the Potency is reported as “inactive”. With `CCOc1ccc(NC(=O)CC(NC(C)=O)c2ccccc2)cc1S(=O)(=O)N1CCCC1` (stereo unspecified) the Potency was “inactive”. `Cc1cc(N2CCCC2)c(F)cc1/C=C\[N+](=O)[O-]` was tested, and the Potency was “inactive”. `CCC(CO)Oc1cc(NCc2ccccc2C(F)(F)F)c2ncn(C(C)C)c2c1` (stereo unspecified) was tested, and the Potency was 25.1 µM (active). `O=C(Nc1nc[nH]n1)c1cccc(S(=O)(=O)N2CCOCC2)c1` was tested, and the Potency was “inactive”. In the case of `Cc1c2c(n3c(nc4ccccc43)c1C#N)N(CCCN(C)C)CC2`, the Potency is reported as “inactive”. For `N#Cc1sc2nc(-c3cccs3)cc(-c3ccc(Cl)cc3)c2c1N`, the Potency was “inactive”. `O=C(NCCO)/C(=C\c1ccco1)NC(=O)c1cccs1` was tested, and the Potency was “inactive”. With `CCCCC[C@H](C)N1C[C@H](COCc2ccccc2)Oc2cc(N3CC[C@H](N(C)C)C3)ccc2S1(=O)=O` the Potency was 39.8 µM (active). In the case of `CCCCc1c(-c2ccc(F)cc2F)ncn1CCc1ccccc1OC`, the Potency is reported as 35.5 µM (active). With `COc1ccccc1CN1CCc2c([nH]c3ccccc23)C1` the Potency was “inactive”. For `CN(C)C(=O)c1cccc(-c2cccc(-c3nc(C(=O)NCc4ccccc4)cc4c3[C@@H](CCO)N([S+]([O-])C(C)(C)C)C4)c2)c1` (stereo partly specified), the Potency was 25.1 µM (active). With `COCC(C)NC(=O)c1cnn2c(C(F)F)cc(-c3ccccc3)nc12` (stereo unspecified) the Potency was “inactive”. With `CC(C)C[C@@H](COCc1cccc(Cl)c1)N1CCN(C(=O)c2ccc(C(F)(F)F)cc2)CCC1=O` the Potency was 22.4 µM (active). In the case of `Cc1ccc(/C=N/NC(=O)c2cc3c(s2)CCCC3)o1`, the Potency is reported as “inactive”. With `N#CCC(=O)N/N=C/c1ccc(N2N=C(c3ccccc3)CC2c2ccccc2)cc1` (stereo unspecified) the Potency was “inactive”. `COc1ccc(N2C(=O)CC(Nc3ccc(C(=O)O)cc3)C2=O)cc1OC` (stereo unspecified) was tested, and the Potency was “inactive”. With `C=CCn1c(=O)[nH]c2nc3cc(/N=C/N(C)C)c(C)cc3nc2c1=O` the Potency was “inactive”. `COc1cccc(CN2CC(C(=O)N3CCSCC3)CCC2=O)c1` (stereo unspecified) was tested, and the Potency was “inactive”. For `FC(F)Sc1ccc(NC(=S)N2CCN(c3ccccn3)CC2)cc1`, the Potency was “inactive”. For `NC(=O)CC(NC(=O)Cc1ccc(Br)cc1)c1ccc(NC2CC3CCC2C3)c([N+](=O)[O-])c1` (stereo unspecified), the Potency was 25.1 µM (active). With `COc1ccc(-c2cc(NC=O)c3ncc(-c4cnn(C)c4)n3c2)cc1` the Potency was “inactive”. In the case of `O=C(NCCCN1CCCC1=O)C1CCN(S(=O)(=O)c2ccccc2)CC1`, the Potency is reported as “inactive”. `COCCNC(=O)/C(C#N)=C/c1c(N2CCN(C)CC2)nc2ccccn2c1=O` was tested, and the Potency was “inactive”.
